Bioassay records as filed in PubChem BioAssay.
Shown are actives, neighbours in structure and some others; about 3.1% of the full set was active somewhere.
VDR inh: blocks the human vitamin D receptor; Potency, µM, actives largely listed as inhibitors; P11473; actives 0.93% (n = 400,000); AID 504847; VDR-SRC2-3 peptide fluorescence polarization, 2 h
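Reagent solutions, kept cold and dark, are dispensed first; compounds are then pinned in at 23 nl, plates briefly spun, and incubated 2 h at ambient temperature. Inhibition of VDR–SRC2-3 peptide binding is read by fluorescence polarization.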
Tb PFK inh: inhibitors of T. brucei phosphofructokinase | O15648 | actives 0.17% (n = 330,000) | AID 485367 | T. brucei PFK, ADP-Glo luminescence | Potency, µM (series often up to 57.5 µM), actives largely listed as inhibitors; further: nearly all actives have a fitted effect of over 60% in size
Target sequence (O15648 whole entry, looked up): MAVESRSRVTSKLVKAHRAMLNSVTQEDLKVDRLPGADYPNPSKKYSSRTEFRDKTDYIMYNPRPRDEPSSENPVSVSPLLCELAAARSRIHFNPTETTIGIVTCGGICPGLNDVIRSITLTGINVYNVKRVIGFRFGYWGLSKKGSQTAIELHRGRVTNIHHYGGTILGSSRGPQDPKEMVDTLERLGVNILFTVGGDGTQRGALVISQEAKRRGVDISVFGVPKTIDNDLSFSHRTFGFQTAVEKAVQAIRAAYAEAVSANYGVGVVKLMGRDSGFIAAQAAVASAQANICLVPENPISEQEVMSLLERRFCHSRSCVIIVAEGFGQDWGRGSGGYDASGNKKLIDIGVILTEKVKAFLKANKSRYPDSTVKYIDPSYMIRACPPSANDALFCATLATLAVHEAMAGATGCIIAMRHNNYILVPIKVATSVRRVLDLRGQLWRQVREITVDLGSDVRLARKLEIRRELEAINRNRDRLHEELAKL
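Activity is normalized to no-enzyme wells (full inhibition) and 1.25 nM enzyme wells (no inhibition). Reaction: 0.5 mM F6P, 0.1 mM ATP, 45 min RT, ADP-Glo luminescence; concentration-response curves fitted and classed by quality.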
Pin1 inh: inhibitors of human Pin1; Potency, µM (series often up to 115 µM), actives largely listed as inhibitors; Pin1 FP peptide displacement, HiFluor488, 10 min; actives 0.009% (n = 390,000); Q13526; active means well fitted inhibition curve with a large enough effect in the polarisation, with a control signal flat, not every such curve was filed as active; inconclusive means small, poorly fitted or top-dose-only effect, or effect the other way, or a change in a side signal; inactive means no such curve, though single readings can be large or run the other way; the % refers to the polarisation
Target sequence (Q13526 whole entry, looked up): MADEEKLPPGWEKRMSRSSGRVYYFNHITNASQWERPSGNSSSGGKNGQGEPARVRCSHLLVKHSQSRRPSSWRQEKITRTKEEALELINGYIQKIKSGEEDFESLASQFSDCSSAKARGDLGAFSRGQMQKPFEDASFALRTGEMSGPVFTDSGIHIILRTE
TDP1 block: inhibitors of human tyrosyl-DNA phosphodiesterase TDP1. Q9NUW8. recombinant TDP1, AlphaScreen DNA substrate cleavage. Potency, µM (series often up to 130 µM), usual class: inhibitors. actives 0.28% (n = 350,000); further: nearly all actives have a fitted effect of over 40% in size
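E. coli-derived human Tdp1, 1 nM final. Cpd preinc 15 min RT; substrate 15 nM final, 5 min RT; AS bead mix 10 ug/ml final, 10 min RT. Signal loss = tyrosine-FITC cleavage. No-enzyme wells = max signal.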
PLK1 PBD block: inhibitors of human PLK1 polo-box domain binding; P53350; Plk1 PBD binding of FITC phosphopeptide, fluorescence polarization; Potency, µM, most hits filed as inhibitors; actives 2.8% (n = 360,000); AID 720504; further: series mostly up to about 57 µM; nearly all actives have a fitted effect of over 65% in size
ASM inhibitor: blocks human secretory acid sphingomyelinase; P17405; placental ASM, HMU-PC fluorogenic substrate, 60 min; Potency, µM (series often up to 57.5 µM), hits mostly inhibitors; actives 0.006% (n = 340,000); AID 504937
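HMU-PC0 cleavage (9 uM final) by human placental ASM, 60 min at 37 °C following 10 min compound exposure at RT; stopped at pH 10, fluorescence Ex 386/Em 447 nm.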
Hits are given with their value; – = inactive; ? = inconclusive; · = no result shown; [ ] = dose if it differs, or a comment. Unless noted, the call rests on the fitted dose curve; in most records, active means well fitted curve in the direction sought with a large enough effect; inconclusive means small, poorly fitted or top-dose-only effect, or another doubt; inactive means no such curve, though single readings can be large; an effect the other way counts as inactive or inconclusive.

SMILES	VDR inh	Tb PFK inh	Pin1 inh	TDP1 block	PLK1 PBD block	ASM inhibitor
N#Cc1ccc(NCCNCC(=O)N2N=CCC2C#N)nc1 (stereo unspecified)	–	·	·	–	·	·
COc1ccc(S(=O)(=O)Oc2ccc(C(=S)N3CCOCC3)cc2OC)cc1	–	–	–	–	–	–
CC(C)C[C@H](NC(=O)[C@H](CCCCN)NC(=O)[C@H](CCCNC(=N)N)NC(=O)[C@H](C)NC(=O)[C@H](CO)NC(=O)[C@H](CCCCN)NC(=O)[C@H](CCCNC(=N)N)NC(=O)[C@H](C)NC(=O)CNC(=O)[C@@H](NC(=O)[C@H](Cc1ccccc1)NC(=O)CNC(=O)CNC(=O)[C@@H](N)Cc1ccccc1)[C@@H](C)O)C(=O)N[C@@H](C)C(=O)N[C@@H](CC(N)=O)C(=O)N[C@@H](CCC(N)=O)C(=O)O	–	·	·	–	·	·
CCc1ccc(NC(=O)CN2C(=O)C(c3ccc(Cl)cc3)=NC23CCCCC3)cc1	–	·	–	–	·	·
S=c1[nH]c2cc3ccccc3cc2[nH]1	–	–	?	–	29.9µM	–
S=C([S-])NCCNC(=S)[S-].[Zn+2]	·	·	·	14µM	·	·
CCOC(=O)c1c(NC(=O)C2CC(Cl)=CCC2C(=O)O)sc2c1CCCCC2 (stereo unspecified)	–	–	–	22µM	?	–
COc1cccc(Nc2ccc3cc(S(=O)(=O)N4CCC(C)CC4)ccc3n2)c1	–	·	–	–	·	·
CC1Cc2ccccc2N1C(=O)CNc1cccc(S(=O)(=O)N2CCCC2)c1 (stereo unspecified)	25µM	–	–	–	3.8µM	–
CCOc1ccccc1NC(=O)COC(=O)CNS(=O)(=O)c1ccc(C)cc1	–	–	–	–	–	–
CCCOc1c(Cl)cc(C(=O)N(Cc2cccc(OC)c2)C2CCS(=O)(=O)C2)cc1Cl (stereo unspecified)	–	·	–	–	·	·
O=S(=O)(c1cccc(F)c1)N1CCN(c2nc(-c3cccs3)nc3ccccc23)CC1	–	·	–	·	·	·
Cc1cc2c(s1)c1cnn(Cc3ccc(S(C)(=O)=O)cc3)c(=O)c1n2C	·	·	–	–	·	·
CCOC(=O)C1=C(N)OC2=C(C(=O)CC(C)(C)C2)C1c1ccoc1 (stereo unspecified)	–	–	–	–	21.2µM	–
COc1ccc(C2C3C=CCC(C)C3C(=O)N2Cc2ccccc2)cc1Cl (stereo unspecified)	?	·	–	–	·	·
O=C(N/N=C/c1ccc(O)cc1O)C(=O)N/N=C/c1ccc(O)cc1O	?	–	?	·	11.9µM	–
Nc1nc(=S)n(-c2ccccc2)[nH]1	–	–	–	–	24µM	–
c1ccc2[nH]c3cc4ncnc4cc3nc2c1	–	–	?	–	23.8µM	–
CSc1ccccc1NC(=O)c1ccc([N+](=O)[O-])cc1	?	–	–	–	24µM	–
COC(=O)/C=C/c1cc(O)ccc1O	–	·	·	–	·	·
CC12C=C(/C=C/C=C/c3ccccc3)C(C)(C1)C(/C=C/c1ccccc1)CC2=O (stereo unspecified)	·	·	·	–[21 µM]	·	·
O=S(=O)(NCCSc1nc2ccccc2o1)c1ccccc1	–	–	–	–	8.4µM	–
CC1CCN(c2nc3ccccc3nc2C(C#N)C(=O)NC2CCCCC2)CC1 (stereo unspecified)	·	–	·	–	·	·
COC(=O)CSCc1nc2ccccc2[nH]c1=O	?	–	–	–	12µM	–
CC(=O)NNC(=S)Nc1cc(S(=O)(=O)N(C)C)ccc1C	–	–	–	–	–	–
SMILES	VDR inh	Tb PFK inh	Pin1 inh	TDP1 block	PLK1 PBD block	ASM inhibitor
CCOC(=O)c1ccc(NS(=O)(=O)c2cc3c(cc2C)NC(=O)CO3)cc1	–	–	–	–	30µM	–
CC(C)NS(=O)(=O)c1ccc(OCC(=O)Nc2ccc(F)cc2)cc1	–	–	–	–	24µM	–
COC(=O)c1sc(N)nc1C(C)(C)C	–	–	–	–	–	–
CCc1cc2c(=O)c(-c3nc4ccccc4n3C)coc2c(CN2CCC(C)CC2)c1O	–	–	–	·	–	–
O=C1NCc2c1c1c3ccccc3[nH]c1c1[nH]c3ccccc3c21	–	·	–	–	·	·
CCc1ccccc1N(C)C(=O)c1cn(CC(C)C)c(=O)c2cc(OC)c(OC)cc12	–	·	–	–	·	·
CCOC(=O)c1sc(=S)n(-c2ccc(OC)cc2)c1N	–	–	–	–	–	–
Cn1ncc2c(N3CCN(c4ccccc4Cl)CC3)ncnc21	–	·	–	–	·	·
Cc1ccnc(NC(c2ccccn2)c2c(C)[nH]c3ccccc23)c1 (stereo unspecified)	?	–	–	–	12µM	–
COc1ccc(S(=O)(=O)Oc2c(OC)cc(C(=S)N3CCOCC3)cc2OC)cc1	?	–	–	–	27µM	–
CCOc1ccc(N(CC(=O)NC2CCCCC2)S(=O)(=O)c2c(C)noc2C)cc1	?	–	–	–	30µM	–
CCCn1c(N)c(C(c2ccc(OC)cc2)N2CCN(c3ccccc3)CC2)c(=O)[nH]c1=O (stereo unspecified)	56.2µM	–	–	–	–	–
CC(=O)N(c1ccc2ccccc2c1)C1SC(=O)N(c2cccc(C)c2)C1=O (stereo unspecified)	–	·	–	·	·	·
C=CCc1cccc2cc(C(=O)Nc3ccccc3C(=O)O)c(=O)oc12	–	–	–	–	12µM	–
COc1ccc2[nH]c3c(=O)n(CCCCC(=O)NCCC(C)C)c(=S)[nH]c3c2c1	–	–	–	–	12µM	–
CCc1c(C)sc(NC(=O)C2CCCO2)c1C#N (stereo unspecified)	?	–	–	–	23.8µM	–
CC(C)(C)C1=CC(=O)C(=O)C(C(C)(C)C)=C1	?	?	–	–	3.8µM	–
C=C(C)[C@@H]1CC[C@]2(C(=O)O)CC[C@]3(C)[C@H](CCC4[C@@]5(C)CC[C@H](O)C(C)(C)[C@@H]5CC[C@]43C)[C@@H]12 (stereo partly specified)	–	·	·	–	·	·
